Screening data from PubChem.
HIF-2a inh = inhibitors of HIF-2a. inhibition, % at 18.8 µM. 786-0 RCC cells HIF-2a reporter, luciferase luminescence, overnight. actives 0.72% (n = 360,000);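 active = inhibition of the luminescence signal of 40% or more relative to plate controls, in a single-dose primary screen at 18.75 µM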
EWS-Fli block = inhibitors of EWS/Fli oncoprotein transcriptional activity; A673 NR0B1-luciferase reporter, viability-normalised; inhibition, % at 12.6 µM; actives 0.67% (n = 350,000);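 active = mean inhibition of at least 50% after viability correction, with every replicate also passing that limit; inconclusive = mean reaches 50% but only one of two replicates passes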;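 also: firefly luciferase signal divided by Alamar Blue viability fluorescence both relative to DMSO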
PAX8 inh HTS = lowers PAX8-driven luciferase in RMG-I cells; actives 1.2% (n = 360,000); RMG-I TPO-luciferase reporter, SteadyGlo, 24 h; AID 652154; inhibition, % at 12.6 µM;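 active = mean replicate inhibition at least 60% with every replicate also reaching 60%; inconclusive = only one of the two criteria is met; inactive = mean below 60% and not all replicates reaching 60%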;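 also: luciferase light reporting Pax8 driven TPO promoter activity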
KKLEB tox = counter-screen for CF NF-kB inhibitors: cytotoxicity; KKLEB CF airway cells viability, ATPlite luminescence, overnight; active compounds read low; cells stimulated with P. aeruginosa culture filtrate; AID 602141; activity change (cytotoxicity), % at 5 µM; actives 0.36% (n = 360,000);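 active = corrected activity change at or below -50% at 5 µM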
CF NFkB block = inhibitors of cystic fibrosis induced NF-kB. inhibition, % at 5 µM. KKLEB NF-kB-GFP reporter, PAF-induced, GFP fluorescence overnight. actives 0.86% (n = 360,000). AID 588850;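 active = at least 50% inhibition at 5 µM, scaled per plate between neutral and stimulator controls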;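 also: PAF is a Pseudomonas aeruginosa culture filtrate used as stimulus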
Numbers stand for hits; - = inactive; ? = inconclusive; . = no result shown; ! = a repeat was not active. This is a sample that favours compounds with a hit; in the whole collection about 2.1% have one here.

SMILES	HIF-2a inh	EWS-Fli block	PAX8 inh HTS	KKLEB tox	CF NFkB block
C/C=C/c1ccc([C@H]2[C@@H](CO)N[C@@H]2CN(Cc2cccnc2)C(=O)C2CC2)cc1	.	-	.	.	.
Cc1onc(C(=O)N2CCN(c3ccccc3)CC2)c1[N+](=O)[O-]	-	.	-	-	-
Brc1ccccc1CN1CCN(Cc2c[nH]c3ccccc23)CC1	.	-	63	.	.
C[C@@H]1CCCCO[C@@H](CN(C)S(=O)(=O)c2ccc(Cl)cc2)[C@H](C)CN([C@@H](C)CO)C(=O)c2cc(NS(=O)(=O)c3ccc(Cl)cc3)ccc2O1	.	-	77.7	.	.
COc1ccc(S(=O)(=O)Nc2ccc3c(c2)C(=O)N([C@@H](C)CO)C[C@H](C)[C@H](CN(C)Cc2ccc(C(F)(F)F)cc2)OCCCC[C@H](C)O3)cc1	.	-	108	.	.
Brc1ccc2nc(-c3ccc(CN4CCC(c5nc6ccccc6[nH]5)CC4)cc3)c(-c3ccccc3)nc2c1	.	-	100.6	.	.
C[C@@H]1CN([C@@H](C)CO)C(=O)c2cc(N(C)C)ccc2O[C@@H]1CN(C)C(=O)NC1CCCCC1	.	.	-	.	.
C=C(C)c1cccc(C(C)(C)NC(=O)N2CCN(c3ccccc3OC)CC2)c1	-	-	106.3	-	-
COc1ccc2oc(C)c(C(N)=O)c2c1	-	.	.	-	-
CC(C)NC(=O)N(C)C[C@@H]1OCCCC[C@H](C)Oc2ccc(NC(=O)Nc3ccc(C(F)(F)F)cc3)cc2C(=O)N([C@@H](C)CO)C[C@@H]1C	.	-	69	.	.
COc1ccc(NC(=O)Nc2ccc3c(c2)C(=O)N([C@@H](C)CO)C[C@@H](C)[C@@H](CN(C)Cc2ccc(C(F)(F)F)cc2)OCCCC[C@H](C)O3)cc1	.	-	72	.	.
Cc1ccc(S(=O)(=O)N(C)C[C@@H]2Oc3c(NC(=O)Nc4ccccc4)cccc3C(=O)N([C@H](C)CO)C[C@@H]2C)cc1	.	-	-	.	.
C[C@H](CO)N1C[C@H](C)[C@@H](CN(C)Cc2ccc(C(F)(F)F)cc2)Oc2ccc(NC(=O)CCN3CCOCC3)cc2CC1=O	.	-	-	.	.
Cc1ccc(S(=O)(=O)N(C)C[C@@H]2OCCCC[C@H](C)Oc3ccc(NS(=O)(=O)c4ccc(Cl)cc4)cc3C(=O)N([C@@H](C)CO)C[C@@H]2C)cc1	.	-	68	.	.
O=C(Nc1nc(-c2ccccn2)cs1)c1ccc(F)c(S(=O)(=O)N2CCOCC2)c1	-	-	84	-	-
O=C(c1ccc(F)cc1)N1CC[C@@H]2[C@H]1c1cc(C3=CCCCC3)ccc1N[C@@H]2CO	.	-	-	.	.
CCN=c1scc(-c2ccc(F)cc2)n1/N=C/c1ccccn1	-	-	-	-	-
C[C@H]1CCCCO[C@@H](CN(C)Cc2ccc(C(F)(F)F)cc2)[C@@H](C)CN([C@@H](C)CO)C(=O)c2cc(NC(=O)Nc3ccc4c(c3)OCO4)ccc2O1	.	-	80.0	.	.
CCN(CC)c1ccc(/C=N/N=C(N)N)c(O)c1	-	54.4	-	-	-
COc1cc(NC(=O)N2CCNC2=O)cc(C(=O)Nc2cccc(C(F)(F)F)c2)c1	-	59.4	62.9	-	-
Cn1cc(CN2CCN(c3ncccn3)CC2)c(-c2cccc(Cl)c2)n1	-	-	-	-	-
COc1ccc(S(=O)(=O)Nc2ccc3c(c2)OC[C@@H](C)N(Cc2cc(F)ccc2F)C[C@@H](C)[C@H](OC)CN(C)C3=O)cc1	.	-	-	.	.
O=C1C2C3C=CC(CO)(O3)C2C(=O)N1c1ccccc1-c1ccccc1 (stereo unspecified)	-	.	.	-	76
COc1cccc2c1C(=O)c1c(O)c3c(c(O)c1C2=O)CC(O)(C(C)=O)CC3OC1CC(N(C)C)C(O)C(C)O1 (stereo unspecified)	-	65.4	103.0	-	77.3
CCc1ccc(-c2cc(C)no2)cc1S(=O)(=O)NCCCN1CCN(c2ccccc2)CC1	-	-	60.7	-	-
SMILES	HIF-2a inh	EWS-Fli block	PAX8 inh HTS	KKLEB tox	CF NFkB block
CN(C)CCNc1ncnc2c1sc1nc(-c3ccccc3)c3c(c12)CCCC3	-	-	64	-	-
Cc1ccc(S(=O)(=O)N(C)C[C@H]2Oc3cc(C4=CCCC4)ccc3S(=O)(=O)N([C@H](C)CO)C[C@H]2C)cc1	.	-	-	.	.
C[C@@H]1CN([C@@H](C)CO)C(=O)Cc2cc(NC(=O)Cc3cn(C)c4ccccc34)ccc2O[C@H]1CN(C)Cc1ccc(Oc2ccccc2)cc1	.	-	86	.	.
C[C@@H]1CN([C@@H](C)CO)C(=O)c2cc(C#CC3CC3)cnc2O[C@@H]1CN(C)C(=O)C1CCCCC1	.	-	.	.	.
C[C@@H]1CN([C@@H](C)CO)C(=O)Cc2cc(NC(=O)Nc3ccc(C(F)(F)F)cc3)ccc2O[C@@H]1CN(C)C(=O)NC1CCCCC1	.	59	-	.	.
CCOC(=O)N1CCC(N2C(=O)c3ccccc3C2Nc2cc(OC)c(OC)c(OC)c2)CC1 (stereo unspecified)	-	-	.	-	-
Cc1ccc(NC(=O)CCN2CCN(CCO)CC2)cc1	-	-	-	-	-
C[C@@H]1CN([C@H](C)CO)C(=O)c2cc(NC(=O)Nc3cccc4ccccc34)ccc2O[C@@H](C)CCCCO[C@@H]1CN(C)CC1CCCCC1	.	76.5	-	.	.
C[C@@H]1CCCCO[C@H](CN(C)C(=O)Cc2ccccc2)[C@@H](C)CN([C@@H](C)CO)C(=O)c2cc(N(C)C)ccc2O1	.	-	-	.	.
COC(=O)[C@]12C[C@H](CC(=O)N3CCN(C(=O)c4ccco4)CC3)C(=O)N(Cc3ccc4c(c3)OCO4)C1=C[C@H](C(C)(C)C)O[C@@H]2C	.	-	-	.	.
Oc1ccc(N=Nc2ccccc2)o1	-	-	-	-	95
CCC(=O)N1C[C@H](C)[C@H](OC)CN(C)C(=O)c2ccc(NC(=O)Nc3cccc(F)c3)cc2OC[C@H]1C	.	-	.	.	.
COc1ccc(OC)c(Nc2c3c(nc4ccccc24)CCC3)c1	-	57.2	-	-	-
COc1ccc(NC(=O)Nc2ccc3c(c2)C(=O)N([C@@H](C)CO)C[C@H](C)[C@@H](CN(C)Cc2ccc(C(F)(F)F)cc2)OCCCC[C@@H](C)O3)cc1	.	-	69	.	.
C[C@@H]1CCCCO[C@@H](CN(C)CC2CCCCC2)[C@@H](C)CN([C@@H](C)CO)C(=O)c2cc(NC(=O)Nc3cccc4ccccc34)ccc2O1	.	77	-	.	.
NC1=NC(=O)/C(=C\c2cccnc2)S1	-	-	-	-	51.6
